From PubChem BioAssay
E-sel TNF inh – E-selectin induction blockers in HUVEC – imaging, immunofluorescence, high content, primary screen. HUVEC TNFa-induced E-selectin immunofluorescence. inhibition, % at 2 µM. 0.71% of 120,000 active;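 active means inhibition above the batch mean plus 3 SD, and confirmed as a hit on visual image review, cut at about 43% in these data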;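 further: 0% = TNF-stimulated DMSO wells and 100% = unstimulated control wells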
NFkB transloc pot – enhancers of NFkB p65 translocation in HUVEC – imaging, IL-1B stimulus, high-content imaging, primary screen | HUVEC IL-1B NFkB p65 nuclear translocation imaging | activation, % at 2 µM | 0.3% of 94,000 active;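 active means activation above 40%, about the mean plus 3 SD, also judged a hit on visual image review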;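 further: percent activation is computed from the nuclear over cytoplasmic p65 intensity ratio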
IL1B NFkB inh – inhibitors of IL-1B driven NFkB p65 nuclear import, primary screen, imaging, HUVEC, IL-1B stimulus, high-content imaging | HUVEC IL-1B NFkB p65 nuclear translocation imaging | inhibition, % at 2 µM | 0.43% of 94,000 active | AID 796, 2007;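 active means inhibition above about 30% together with a positive call from visual inspection of the well image, limit read from the data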;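 further: nuclear over cytoplasmic p65 intensity ratio measured by imaging; 0% = IL-1B stimulated DMSO wells and 100% = unstimulated DMSO wells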
HUVEC tox TNFa – cytotoxicity in TNFa-stimulated HUVEC, primary screen, cytotoxicity control for VCAM1 expression modulator project, imaging, Hoechst nuclei count; HUVEC TNFalpha-stimulated, Hoechst cell count; AID 848, 2007; 0.17% of 93,000 active; cell count reduction, % at 2 µM;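 active means cell count reduction exceeding the screen mean by over 5 SD, scaled to untreated wells per plate, cut at about 78% in these data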;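 further: cells counted after 24 h of TNF alpha exposure following the 1 h pretreatment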
IL1B cytotox – cytotoxicity in IL-1B stimulated HUVEC, primary screen, cytotoxicity control for IL-1B NFkB translocation project, imaging, Hoechst nuclear count, IL-1B stimulus. HUVEC cell count loss. 0.41% of 94,000 active. cell count reduction, % at 2 µM. AID 845, 2007;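 active means cell count reduction more than 3 SD above the screen-wide mean, cut at about 70% in these data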;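 further: normalized per plate to untreated control cells as the no-loss baseline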
VCAM1 TNFa inh – inhibitors of TNFa-induced VCAM1 expression, primary screen, imaging, HUVEC, TNFa stimulus, immunofluorescence. HUVEC TNFa-induced VCAM-1 immunofluorescence, high-content imaging. inhibition, % at 2 µM. 0.48% of 95,000 active;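 active means inhibition above the batch mean plus 3 SD, with images confirmed as a hit by eye, cut at about 37% in these data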;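 further: 0% = TNF-stimulated DMSO wells and 100% = unstimulated control wells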
* = called active by the depositor; ? = inconclusive; . = not tested or not shown. Hits are enriched below; roughly 1.7% of the tested compounds scored in any of these assays.

SMILES | E-sel TNF inh | NFkB transloc pot | IL1B NFkB inh | HUVEC tox TNFa | IL1B cytotox | VCAM1 TNFa inh
CCCC(=O)CN1C(=O)C2(OCCO2)c2ccccc21 | -17 | . | . | . | . | .
C=CS(=O)(=O)c1ccc(Oc2ccc(S(=O)(=O)C=C)cc2)cc1 | 100* | . | . | . | . | .
CCOC(=O)N1CCC(NC(=O)C2CCN(C(=O)N3CC(C)Oc4ccc(C)cc43)CC2)CC1 (stereo not drawn) | 3 | -50 | 50* | 2 | 20 | -14
CCc1nnc(NC(=O)c2cccnc2)s1 | 12 | 147* | -147 | -12 | 8 | -8
Cc1c(Cl)cccc1N1C(=O)CC(N(O)c2ccccc2)C1=O (stereo not drawn) | 100* | -1 | 1 | -14 | -35 | -19
O=C(O)CCC(=O)Nc1ccc(Br)c(Cl)c1 | 75* | . | . | -5 | . | 19
CC(C)(C)Cc1nnc(NS(C)(=O)=O)s1 | -8 | -5 | 5 | -7 | -19 | 8
CCN(CC)S(=O)(=O)c1cnccc1N1CCN(c2cccc(Cl)c2)CC1 | 9 | . | . | . | . | .
Cc1ccc(S(=O)(=O)NNC(=O)C2COc3ccccc3O2)cc1C (stereo not drawn) | -14 | . | . | . | . | .
COc1ccc(N2C(=O)CC(Sc3nnc(-c4ccccc4)o3)C2=O)cc1 (stereo not drawn) | -38 | . | . | . | . | .
Cn1c(=O)c2c(ncn2CC(N)=O)n(C)c1=O | 47 | 5 | -5 | -3 | 22 | 3
COc1ccc(C(C)n2c(C)c3c(C)nnc(C)c3c2C)cc1 (stereo not drawn) | -22 | -41 | 41* | 12 | -20 | -21
N#Cc1nc(-c2ccco2)oc1N1CCOCC1 | . | -16 | 16 | -31 | -77 | 40*
Cc1cccc(C(=O)N/N=C/c2ccc(OC3CSC3)cc2)c1 | -26 | . | . | -10 | . | 5
CCCOc1ccc(NC(=O)C(=O)NCCCn2ccnc2)cc1 | 78* | . | . | . | . | .
Cc1ccc2nc(/C(C#N)=C\c3ccc(N4CCOCC4)o3)[nH]c2c1 | 1 | 16 | -16 | -38 | -11 | 20
CNC(=O)c1sc(-c2ccc(Cl)cc2)nc1C | . | -15 | 15 | 4 | 75* | 8
O=S(=O)(c1cccc(-n2cnnn2)c1)N1CCOCC1 | . | 8 | -8 | 100* | -7 | ?
COc1ccccc1-c1cn(S(=O)(=O)c2ccc(C)cc2)nc1N | -9 | -22 | 22 | -19 | 6 | 91*
COCCOC(=O)c1c(NC(=O)CN2CCOCC2)sc(C(N)=O)c1C | 72* | 8 | -8 | -8 | 0 | 0
CCOc1ccc2nc(NC(=O)c3cnc(C)cn3)sc2c1 | -10 | -39 | 39* | -32 | -126 | 0
O=C(COc1ccc(Cl)cc1Cl)NCCCCc1ccccc1 | -62 | -8 | 8 | -13 | -15 | -1
COc1ccc(OC)c(S(=O)(=O)Nc2ccc(CC(=O)O)cc2)c1 | -18 | . | . | . | . | .
CCn1c(SCC(=O)NCC2CCCO2)nc2c(c1=O)SC(C)C2 (stereo not drawn) | 92* | . | . | . | . | .
O=C(Cn1cncn1)NCc1cccc2ccccc12 | 64* | 2 | -2 | 0 | 25 | -5
SMILES | E-sel TNF inh | NFkB transloc pot | IL1B NFkB inh | HUVEC tox TNFa | IL1B cytotox | VCAM1 TNFa inh
O=C1c2cccc3c([N+](=O)[O-])ccc(c23)C(=O)N1c1ccccn1 | -24 | . | . | 43 | . | 33
COc1ccc(/C=C/C(=O)c2cc(F)ccc2OC(=O)c2ccc(OC)c(OC)c2)cc1OC | 24 | . | . | . | . | .
N#CC(C#N)=C/C(C#N)=C(/N)N1CCN(c2ccc(Cl)cc2)CC1 | 97* | 2 | -2 | -3 | -53 | -1
COC(=O)C1C(=O)C2=C(CC1C)NC(=O)CC2c1ccccc1 (stereo not drawn) | -5 | -16 | 16 | -12 | -7 | 3
O=C(OCC1CC(c2ccccn2)=NO1)c1ccc(Br)cc1 (stereo not drawn) | 96* | . | . | . | . | .
COc1ccccc1N1CCN(C(=O)c2ccc(Br)s2)CC1 | 80* | . | . | . | . | .
COc1cc(-c2noc(CCC(=O)Nc3cccnc3)n2)cc(OC)c1OC | 62* | 14 | -14 | 2 | 9 | 7
Cc1nnc(SCC(=O)N(C)c2ccccc2)n1Cc1ccccc1 | 89* | . | . | . | . | .
CCN(CC)CCCNC(=O)c1sc2ncn(CC(=O)Nc3ccc(C)c(Cl)c3)c(=O)c2c1C | 1 | . | . | . | . | .
CCCC(C(=O)NC1CCCC1)N(CC1CCCO1)C(=O)c1snc(C(N)=O)c1N (stereo not drawn) | . | 12 | -12 | -13 | 14 | 14
CC(=O)c1cccc(NC(=O)NCc2cccs2)c1 | 3 | 46* | -46 | 5 | -24 | 14
COCCNC(=O)c1c[nH]c2cc(OC)c(OC)cc2c1=O | 3 | 14 | -14 | -22 | -8 | -1
CN(C)c1ccc(NC(=S)NC(=O)/C=C/c2ccc(Cl)cc2)cc1 | 87* | -2 | 2 | -8 | -1 | -2
Cc1cc(NC(=O)CSCc2nc(-c3cccc(F)c3)oc2C)no1 | . | -3 | 3 | 0 | -7 | -9
COc1cccc(Nc2ccc(Nc3cccc(OC)c3)nn2)c1 | -47 | . | . | . | . | .
COC(=O)CN1C(=S)N(c2ccc(Cl)cc2)C(=O)C1CC(=O)Nc1ccc(F)cc1 (stereo not drawn) | 17 | . | . | . | . | .
Cc1nc2ncnn2c(C)c1CCC(=O)NCc1ccccc1 | 62* | -1 | 1 | -26 | -7 | 14
Cc1nccn1CC(O)Cn1c2ccccc2c2ccccc21 (stereo not drawn) | -36 | 46* | -46 | -4 | -23 | 29
COc1cc(CNc2ccc(CNc3ncn[nH]3)cc2)ccc1OCc1ccccc1 | -32 | . | . | . | . | .
CC(C)c1ccc(/C=C(\c2nc3ccccc3[nH]2)S(=O)(=O)c2ccccc2)cc1 | 24 | . | . | . | . | .
COc1cc(/C=C(/C(=O)c2cccs2)c2nc3ccccc3[nH]2)ccc1O | 22 | 5 | -5 | . | 4 | .
CSc1ccc(/C=N/NC(=O)CN2CCN(Cc3ccccc3Cl)CC2)cc1 | -5 | . | . | . | . | .
COc1cc(OC)nc(NC(=S)NC(=O)c2ccccc2)n1 | -9 | . | . | . | . | .
Clc1ccc(Sc2cnc3ccccc3n2)cc1 | 5 | -17 | 17 | 3 | 14 | 2
COc1ccc(N(CC(=O)Nc2ccc3c(c2)OCO3)S(C)(=O)=O)c(OC)c1 | 64* | 9 | -9 | -10 | -4 | 6
O=C(COC(=O)C1(c2ccc(F)cc2)CCCC1)NC1CC1 | 12 | -8 | 8 | -23 | 1 | 13
O=C(OCn1ncc(Br)c(Br)c1=O)c1c(F)cccc1F | 23 | -89 | 89* | 17 | 32 | 74*
